Records with an inconclusive call do not appear. The source made the active and inactive calls. The call rests on the fitted dose curve; in most records, active means well fitted curve in the direction sought with a large enough effect; inconclusive means small, poorly fitted or top-dose-only effect, or another doubt; inactive means no such curve, though single readings can be large; an effect the other way counts as inactive or inconclusive.
Columns and labels:
CRL-7250 = normal cell line; assay: Cytotoxic Profiling of Annotated Libraries Using Quantitative High-Throughput Screening (AID 1296008); conditions: Five cell lines viability, CellTiter-Glo ATP luminescence, 48-72 h; max response: hits give low values; further: nearly all actives have a fitted effect of over 60% in size; on max response: on the % scale 0 is the no-effect control and ±100 the full control effect
Outline: (§1)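 Compounds were pin-transferred onto cells and incubated 48 or 72 hr at 37 degree Celsius, 95% humidity. CellTiter-Glo was added, plates sat 10 min at room temperature, then ATP-coupled luminescence was imaged as the viability read-out.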

HEK293 = assay: as above; conditions: Five cell lines viability, CellTiter-Glo ATP luminescence, 48-72 h; max response: hits give low values
Outline: as §1

HaCat [1] = assay: as above; conditions: Five cell lines viability, CellTiter-Glo ATP luminescence, 48-72 h; max response: hits give low values
Outline: as §1

KB-3-1 = assay: as above; conditions: Five cell lines viability, CellTiter-Glo ATP luminescence, 48-72 h; max response: hits give low values
Outline: as §1

NIH3T3 [2] = assay: as above; conditions: Five cell lines viability, CellTiter-Glo ATP luminescence, 48-72 h; max response: hits give low values
Outline: as §1

HACAT [3] = assay: qHTS assay to identify novel small-molecules to repurpose for Merkel cell carcinoma treatment (AID 1296009); conditions: MCC and control cell lines, CellTiter-Glo viability, 72 h; at 44.8 µM (top of the series) unless noted; further: nearly all actives have a fitted effect of over 60% in size
Outline: (§2)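 Viability readout: ATP luminescence (CellTiter-Glo) after 72 hr drug exposure at 37 degree celsius. Dose-response format was 8 points for NPC and 11 points for MIPE; data normalized to in-plate controls.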

HEK293T = assay: as above; conditions: MCC and control cell lines, CellTiter-Glo viability, 72 h; series mostly up to 44.8 µM
Outline: as §2

NIH3T3 [4] = assay: as above; conditions: MCC and control cell lines, CellTiter-Glo viability, 72 h; at 44.8 µM (top of the series) unless noted
Outline: as §2

C33A = assay: Primary qHTS to identify gynecologic anti-cancer compounds using libraries of approved drugs and bioactive compounds (AID 1345084); conditions: Gynecologic cancer cell panel viability, ATPlite luminescence, 48 h; series mostly up to 57.5 µM; further: on the % scale 0 is the no-effect control and ±100 the full control effect; nearly all actives have a fitted effect of over 55% in size
Outline: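 ATP-based viability (ATPlite), 1,000 cells/well, 16 h pre-incubation, 48 h compound at 37 C, 5% CO2, 15 min RT before read.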

CC1=CC[C@]2(C(=O)O[C@@H]3O[C@H](CO[C@@H]4O[C@H](CO)[C@@H](O[C@@H]5O[C@@H](C)[C@H](O)[C@@H](O)[C@H]5O)[C@H](O)[C@H]4O)[C@@H](O)[C@H](O)[C@H]3O)CC[C@]3(C)C(CCC4[C@@]5(C)C[C@@H](O)[C@H](O)[C@@](C)(CO)C5CC[C@]43C)C2C1C (some centres not stated)
inactive: max response (CRL-7250) -9.97% | outcome (HEK293) | outcome (HaCat [1]) | max response (KB-3-1) 0.857% | outcome (NIH3T3 [2]) | outcome (HACAT [3]) inactive [at 9.27 µM] | outcome (HEK293T) inactive [at 9.27 µM] | outcome (NIH3T3 [4]) inactive [at 9.27 µM] | activity change, negative = cytotoxicity (C33A) 6.24% [at 11.6 µM]

CC(C#N)C(C)O[C@@H]1O[C@H](CO)[C@@H](O)[C@H](O)[C@H]1O (some centres not stated)
inactive: outcome (CRL-7250) | outcome (HEK293) | outcome (HaCat [1]) | outcome (KB-3-1) | outcome (NIH3T3 [2]) | outcome (HACAT [3]) | Potency (HEK293T) | outcome (NIH3T3 [4]) | Potency (C33A)

CC1OC(OC2C(C)OC(OC3C(OC(=O)/C=C/c4ccc(O)cc4)C(CO)OC(OC4(COC(=O)/C=C/c5ccc(O)cc5)OC(CO)C(O)C4O)C3OC3OCC(O)(CO)C3O)C(O)C2O)C(O)C(O)C1O (configuration not stated)
inactive: max response (CRL-7250) -0.0903% | outcome (HEK293) | outcome (HaCat [1]) | max response (KB-3-1) 4.29% | outcome (NIH3T3 [2]) | outcome (HACAT [3]) inactive [at 9.27 µM] | outcome (HEK293T) inactive [at 9.27 µM] | outcome (NIH3T3 [4]) inactive [at 9.27 µM] | activity change, negative = cytotoxicity (C33A) 4.08% [at 11.6 µM]

CCS(=O)(=O)N1CCC([C@@H](C)n2c(C)c(C(=O)NCc3c(OC)cc(C)[nH]c3=O)c3ccccc32)CC1
inactive: outcome (CRL-7250) | outcome (HEK293) | outcome (HaCat [1]) | max response (KB-3-1) 9.76% | outcome (NIH3T3 [2]) | outcome (HACAT [3]) | Potency (HEK293T) | outcome (NIH3T3 [4]) | Potency (C33A)

C[C@@H]1C[C@H](O[C@@H]2O[C@H](CO[C@@H]3OC[C@](O)(CO)[C@H]3O)[C@@H](O)[C@H](O)[C@H]2O)CC(C)(C)[C@H]1/C=C/[C@@H](C)O
inactive: max response (CRL-7250) -2.76% | outcome (HEK293) | outcome (HaCat [1]) | outcome (KB-3-1) | outcome (NIH3T3 [2]) | outcome (HACAT [3]) inactive [at 17.4 µM] | Potency (HEK293T) | outcome (NIH3T3 [4]) inactive [at 17.4 µM] | Potency (C33A)

COc1cc([C@H]2OC[C@@H]3[C@@H](c4ccc(O[C@@H]5O[C@H](CO)[C@@H](O)[C@H](O)[C@H]5O)c(OC)c4)OC[C@]23O)ccc1O
inactive: max response (CRL-7250) -6.95% | outcome (HEK293) | outcome (HaCat [1]) | max response (KB-3-1) 3.2% | outcome (NIH3T3 [2]) | outcome (HACAT [3]) inactive [at 17.4 µM] | Potency (HEK293T) | outcome (NIH3T3 [4]) inactive [at 17.4 µM] | Potency (C33A)

CC1CCC2C(C)(C)C(O)CCC2(C)C12Cc1c(O)cc3c(c1O2)C(N)=NC3 (configuration not stated)
inactive: max response (CRL-7250) -9.29% | outcome (HEK293) | outcome (HaCat [1]) | outcome (KB-3-1) | outcome (NIH3T3 [2]) | outcome (HACAT [3]) | Potency (HEK293T) | outcome (NIH3T3 [4]) | Potency (C33A)

CC(C)NC[C@H](O)COc1ccc(CCOCC2CC2)cc1
inactive: max response (CRL-7250) -3.5% | outcome (HEK293) | outcome (HaCat [1]) | outcome (KB-3-1) | outcome (NIH3T3 [2]) | outcome (HACAT [3]) | Potency (HEK293T) | outcome (NIH3T3 [4]) | Potency (C33A)

CC(CCC1C(C(=O)O)=CC(=O)CC1(C)C)O[C@@H]1O[C@H](CO)[C@@H](O)[C@H](O)[C@H]1O (some centres not stated)
inactive: max response (CRL-7250) 1.37% | outcome (HEK293) | outcome (HaCat [1]) | outcome (KB-3-1) | outcome (NIH3T3 [2]) | outcome (HACAT [3]) | Potency (HEK293T) | outcome (NIH3T3 [4]) | Potency (C33A)

CC(C)(O)c1ccc2c(c1)C(O)CC1C(C)(C(=O)O)CCCC21C (configuration not stated)
inactive: max response (CRL-7250) -4.52% | outcome (HEK293) | outcome (HaCat [1]) | max response (KB-3-1) 3.03% | outcome (NIH3T3 [2]) | outcome (HACAT [3]) | Potency (HEK293T) | outcome (NIH3T3 [4]) | Potency (C33A)

C[C@@H]1O[C@@H](O[C@@H]2[C@@H](O)[C@H](O[C@@H]3[C@@H](O)[C@@H](O)[C@H](O[C@H]4[C@H](OC(=O)[C@]56CCC(C)(C)C[C@H]5C5=CCC7[C@@]8(C)C[C@H](O)[C@H](O[C@@H]9O[C@@H](C)[C@H](O)[C@@H](O)[C@H]9O)[C@@](C)(CO)C8CC[C@@]7(C)[C@]5(C)C[C@H]6O)O[C@H](C)[C@H](O)[C@@H]4O)O[C@H]3C)OC[C@H]2O)[C@H](O)[C@H](O)[C@H]1O (some centres not stated)
inactive: max response (CRL-7250) 4.2% | outcome (HEK293) | outcome (HaCat [1]) | outcome (KB-3-1) | outcome (NIH3T3 [2]) | outcome (HACAT [3]) inactive [at 9.27 µM] | outcome (HEK293T) inactive [at 9.27 µM] | outcome (NIH3T3 [4]) inactive [at 9.27 µM] | activity change, negative = cytotoxicity (C33A) 1.27% [at 6.55 µM]

CC(NC(=O)CC(=O)O)c1nc2ccccc2c(=O)[nH]1 (configuration not stated)
inactive: max response (CRL-7250) -1.93% | outcome (HEK293) | outcome (HaCat [1]) | outcome (KB-3-1) | outcome (NIH3T3 [2]) | outcome (HACAT [3]) | Potency (HEK293T) | outcome (NIH3T3 [4]) | Potency (C33A)

CCCC1=CC2=C(CO1)C(=O)C(C)(OC(=O)c1c(C)cc(OC)cc1O)C(O)C2 (configuration not stated)
inactive: max response (CRL-7250) -27.1% | outcome (HEK293) | outcome (HaCat [1]) | max response (KB-3-1) 0.111% | outcome (NIH3T3 [2]) | outcome (HACAT [3]) inactive [at 17.4 µM] | Potency (HEK293T) | outcome (NIH3T3 [4]) inactive [at 17.4 µM] | Potency (C33A)

From PubChem BioAssay (NCATS)
